Measurements: PubChem BioAssay (Tox21)
Where “and” joins values, the source holds several entries; their conditions need not be identical. Identical values can stand only once. Records with an inconclusive call do not appear. A structure can be active in one record and inactive in another. Calls of active or inactive are those of the source. Calls come from the whole dose curve; as a rule, active = well fitted curve in the direction sought with a large enough effect in the repeat runs; inconclusive = weak or mixed curves; inactive = no such curve, though single readings can be large; an effect the other way counts as inactive or inconclusive.

Assays:
[1] = Caspase-3/7 induction in HepG2 cells by small molecules, qHTS cell viability counter screen (AID 1346981); note: nearly all actives have a fitted effect of over 30% in size; note: potency is the fitted concentration of half-maximal effect
Outline: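 CellTiter-Fluor fluorescence measured viability in the same wells used for Caspase-Glo 3/7. HepG2 (wild type) at 2,000 cells/well were pre-incubated 5 hr, dosed, and given reagent at 16 hr, with 1 hr further at 37C.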

[2] = biological target: Nuclear receptor subfamily 1 group I member 2 (Homo sapiens) (UniProt O75469); experiment: Human pregnane X receptor (PXR) small molecule agonists, qHTS assay (AID 1346982); note: nearly all actives have a fitted effect of over 35% in size; note: potency is the fitted concentration of half-maximal effect
Nuclear receptor subfamily 1 group I member 2 (Homo sapiens), sequence (O75469 whole entry, looked up): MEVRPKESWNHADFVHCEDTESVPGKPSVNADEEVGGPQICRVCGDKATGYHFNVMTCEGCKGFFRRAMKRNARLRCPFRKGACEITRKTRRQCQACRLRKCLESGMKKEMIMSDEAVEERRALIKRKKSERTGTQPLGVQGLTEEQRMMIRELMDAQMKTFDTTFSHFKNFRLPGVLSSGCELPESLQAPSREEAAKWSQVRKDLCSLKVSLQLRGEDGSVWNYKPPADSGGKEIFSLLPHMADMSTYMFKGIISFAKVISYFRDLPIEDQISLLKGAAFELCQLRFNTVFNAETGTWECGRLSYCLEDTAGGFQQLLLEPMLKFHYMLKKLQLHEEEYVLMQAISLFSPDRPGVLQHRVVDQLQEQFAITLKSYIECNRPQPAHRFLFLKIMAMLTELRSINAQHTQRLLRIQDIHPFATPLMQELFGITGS
Outline: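 Agonist mode: luminescence from ONE-Glo after 24 h compound exposure at 37C in HepG2 cells carrying hPXR-responsive CYP3A4 luciferase, plated in charcoal-stripped serum medium 5 h beforehand.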

[3] = biological target: Nuclear receptor subfamily 1 group I member 2 (Homo sapiens) (UniProt O75469); experiment: Human pregnane X receptor (PXR) activation by small molecules, qHTS assay (AID 1346985); note: nearly all actives have a fitted effect of over 40% in size; note: potency is the fitted concentration of half-maximal effect
Outline: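 DPX-2 cells (HepG2 co-transfected with a PXR response element and a CYP3A4-promoter luciferase construct) were seeded at 2,000 per well, rested 5 hr at 37C, then exposed to DMSO-dissolved compounds for 24 hr. Activation was read as luciferase luminescence.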

[4] = biological target: Cytochrome P450 2D6 (Homo sapiens) (UniProt P10635); experiment: Cytochrome P450 Family 2 Subfamily D Member 6 (CYP2D6) small molecule antagonists: luciferase reporter qHTS assay (AID 1671196); note: nearly all actives have a fitted effect of over 50% in size; note: potency is the fitted concentration of half-maximal effect; for activity change, negative = inhibition: series mostly up to about 120 µM
Cytochrome P450 2D6 (Homo sapiens), sequence (P10635 whole entry, looked up): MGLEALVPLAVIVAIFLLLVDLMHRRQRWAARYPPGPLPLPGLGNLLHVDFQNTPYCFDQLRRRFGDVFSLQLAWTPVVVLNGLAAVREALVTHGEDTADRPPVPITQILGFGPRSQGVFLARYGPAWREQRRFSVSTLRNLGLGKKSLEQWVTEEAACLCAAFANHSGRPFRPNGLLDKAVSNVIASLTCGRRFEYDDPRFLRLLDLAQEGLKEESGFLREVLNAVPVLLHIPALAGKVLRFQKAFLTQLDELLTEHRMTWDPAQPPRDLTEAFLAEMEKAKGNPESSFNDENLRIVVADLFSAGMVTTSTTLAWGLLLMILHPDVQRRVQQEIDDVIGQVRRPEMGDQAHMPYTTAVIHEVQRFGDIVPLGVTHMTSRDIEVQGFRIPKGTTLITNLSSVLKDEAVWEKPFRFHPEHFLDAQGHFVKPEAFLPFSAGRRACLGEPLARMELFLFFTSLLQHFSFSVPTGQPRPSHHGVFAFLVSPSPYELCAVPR
Outline: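 CYP2D6 activity was followed as luminescence from its luciferin product after a 1 h NADPH-driven reaction at room temperature. Enzyme-substrate mix and compound were pre-incubated for 10 min, and the signal was read 20 min after adding detection reagent.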

[5] = biological target: Cytochrome P450 2C19 (Homo sapiens) (UniProt P33261); experiment: Cytochrome P450 Family 2 Subfamily C Member 19 (CYP2C19) small molecule antagonists: luciferase reporter qHTS assay (AID 1671197); note: nearly all actives have a fitted effect of over 65% in size; note: potency is the fitted concentration of half-maximal effect; for activity change, negative = inhibition: series mostly up to about 120 µM
Cytochrome P450 2C19 (Homo sapiens), sequence (P33261 whole entry, looked up): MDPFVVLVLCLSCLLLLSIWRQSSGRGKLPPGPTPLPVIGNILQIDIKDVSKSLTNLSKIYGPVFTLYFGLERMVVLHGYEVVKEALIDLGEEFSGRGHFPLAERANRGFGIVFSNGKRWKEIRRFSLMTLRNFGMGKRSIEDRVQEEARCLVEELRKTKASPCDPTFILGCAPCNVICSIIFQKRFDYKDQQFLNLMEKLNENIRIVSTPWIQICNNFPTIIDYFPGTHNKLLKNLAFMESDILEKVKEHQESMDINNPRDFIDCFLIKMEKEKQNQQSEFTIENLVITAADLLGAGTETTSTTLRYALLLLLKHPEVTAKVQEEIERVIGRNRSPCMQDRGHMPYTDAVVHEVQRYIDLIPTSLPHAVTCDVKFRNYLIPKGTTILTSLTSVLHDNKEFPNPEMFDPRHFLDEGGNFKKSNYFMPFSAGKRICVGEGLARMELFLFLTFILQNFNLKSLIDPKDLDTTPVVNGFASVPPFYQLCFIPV
Outline: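 Inhibition of CYP2C19 was scored from loss of luminescence in a P450-Glo proluciferin substrate assay, NADPH-started and run 1 h at 37C, with ketoconazole as positive control.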

[6] = biological target: Cytochrome P450 1A2 (Homo sapiens) (UniProt P05177); experiment: Cytochrome P450 Family 1 Subfamily A Member 2 (CYP1A2) small molecule antagonists: luciferase reporter qHTS assay (AID 1671199); note: nearly all actives have a fitted effect of over 50% in size; note: potency is the fitted concentration of half-maximal effect; for activity change, negative = inhibition: series mostly up to about 120 µM
Cytochrome P450 1A2 (Homo sapiens), sequence (P05177 whole entry, looked up): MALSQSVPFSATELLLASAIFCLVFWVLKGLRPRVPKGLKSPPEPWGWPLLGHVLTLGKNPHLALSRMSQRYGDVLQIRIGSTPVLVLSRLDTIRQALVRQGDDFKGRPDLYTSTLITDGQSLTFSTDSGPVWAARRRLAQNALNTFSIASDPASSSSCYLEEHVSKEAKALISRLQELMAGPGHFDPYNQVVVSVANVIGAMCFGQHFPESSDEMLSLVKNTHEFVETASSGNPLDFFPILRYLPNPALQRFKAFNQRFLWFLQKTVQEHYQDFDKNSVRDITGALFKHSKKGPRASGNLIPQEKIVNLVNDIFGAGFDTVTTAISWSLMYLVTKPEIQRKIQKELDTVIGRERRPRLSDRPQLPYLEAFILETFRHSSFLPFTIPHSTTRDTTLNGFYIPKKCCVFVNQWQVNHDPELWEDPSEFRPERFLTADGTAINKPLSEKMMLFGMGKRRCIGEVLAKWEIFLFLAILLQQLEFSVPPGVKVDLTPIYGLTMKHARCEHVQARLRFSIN
Outline: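 Luminescence from luciferin formed by CYP1A2 from a proluciferin substrate, read 20 min after detection reagent. Compound was pre-incubated 10 min with enzyme-substrate, and reaction started with NADPH regeneration solution for 1 h at room temperature; furafylline control.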

[7] = biological target: Voltage-gated inwardly rectifying potassium channel KCNH2 (Homo sapiens) (UniProt Q12809); experiment: Human Ether-a-go-go-Related Gene (hERG) channel small molecule antagonists: fluorescence cell-based qHTS assay (AID 1671200);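 note: hERG-expressing U2OS cells given a thallium stimulus after FluxOR II dye loading; series mostly up to about 77 µM; nearly all actives have a fitted effect of over 50% in size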
Voltage-gated inwardly rectifying potassium channel KCNH2 (Homo sapiens), sequence (Q12809 whole entry, looked up): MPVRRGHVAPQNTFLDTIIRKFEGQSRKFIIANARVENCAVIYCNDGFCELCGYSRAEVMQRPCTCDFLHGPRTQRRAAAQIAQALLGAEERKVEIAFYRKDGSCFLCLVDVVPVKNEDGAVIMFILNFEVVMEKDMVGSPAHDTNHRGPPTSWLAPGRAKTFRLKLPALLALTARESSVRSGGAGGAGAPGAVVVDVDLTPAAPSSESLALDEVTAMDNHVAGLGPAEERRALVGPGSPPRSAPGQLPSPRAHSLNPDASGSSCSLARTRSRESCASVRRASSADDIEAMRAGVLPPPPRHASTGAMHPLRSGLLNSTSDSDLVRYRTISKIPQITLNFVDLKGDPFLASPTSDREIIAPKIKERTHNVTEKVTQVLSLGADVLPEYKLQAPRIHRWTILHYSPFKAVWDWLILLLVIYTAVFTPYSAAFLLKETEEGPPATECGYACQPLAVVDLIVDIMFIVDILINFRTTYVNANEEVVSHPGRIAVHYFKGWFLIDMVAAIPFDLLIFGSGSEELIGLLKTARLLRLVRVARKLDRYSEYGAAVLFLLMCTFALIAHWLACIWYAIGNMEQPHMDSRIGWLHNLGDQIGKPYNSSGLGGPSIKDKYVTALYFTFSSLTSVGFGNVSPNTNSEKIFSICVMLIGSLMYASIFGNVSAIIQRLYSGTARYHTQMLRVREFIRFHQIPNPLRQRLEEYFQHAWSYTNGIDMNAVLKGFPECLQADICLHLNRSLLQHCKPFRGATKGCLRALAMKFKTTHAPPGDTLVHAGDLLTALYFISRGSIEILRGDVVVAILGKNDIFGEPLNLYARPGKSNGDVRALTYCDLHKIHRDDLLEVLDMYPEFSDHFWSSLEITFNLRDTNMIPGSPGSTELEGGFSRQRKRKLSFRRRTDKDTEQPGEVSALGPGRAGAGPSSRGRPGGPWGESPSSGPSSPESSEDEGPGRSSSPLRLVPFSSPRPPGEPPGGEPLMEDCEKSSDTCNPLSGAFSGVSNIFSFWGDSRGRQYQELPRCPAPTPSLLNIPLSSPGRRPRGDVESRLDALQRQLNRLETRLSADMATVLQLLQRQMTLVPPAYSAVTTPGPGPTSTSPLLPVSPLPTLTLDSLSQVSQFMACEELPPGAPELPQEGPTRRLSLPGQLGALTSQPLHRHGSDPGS
Outline: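 Thallium served as the potassium surrogate; its influx into dye-loaded U2OS cells carrying the channel was measured by fluorescence over 2 min.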

[8] = biological target: Cytochrome P450 3A4 (Homo sapiens) (UniProt P08684); experiment: Cytochrome P450 Family 3 Subfamily A Member 4 (CYP3A4) small molecule antagonists: luciferase reporter qHTS assay (AID 1671201); note: nearly all actives have a fitted effect of over 50% in size; note: potency is the fitted concentration of half-maximal effect; for activity change, negative = inhibition: series mostly up to about 120 µM
Cytochrome P450 3A4 (Homo sapiens), sequence (P08684 whole entry, looked up): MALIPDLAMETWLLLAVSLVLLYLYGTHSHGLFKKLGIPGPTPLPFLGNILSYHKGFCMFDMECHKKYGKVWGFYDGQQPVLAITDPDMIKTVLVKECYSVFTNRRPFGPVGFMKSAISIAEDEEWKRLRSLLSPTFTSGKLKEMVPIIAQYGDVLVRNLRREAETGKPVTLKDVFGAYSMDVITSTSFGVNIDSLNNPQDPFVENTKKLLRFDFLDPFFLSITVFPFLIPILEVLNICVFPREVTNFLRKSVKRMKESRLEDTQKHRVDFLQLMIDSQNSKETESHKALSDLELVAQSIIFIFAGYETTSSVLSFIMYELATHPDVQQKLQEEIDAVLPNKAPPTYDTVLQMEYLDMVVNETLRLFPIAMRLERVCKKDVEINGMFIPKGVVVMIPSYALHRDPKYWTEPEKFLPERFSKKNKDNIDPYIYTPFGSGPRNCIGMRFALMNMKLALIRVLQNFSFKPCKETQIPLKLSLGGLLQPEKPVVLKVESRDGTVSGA
Outline: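 Relative luminescence units after 20 min with luciferin detection reagent served as read-out. Beforehand, CYP3A4 turned over a proluciferin substrate for 1 h at room temperature with NADPH regeneration, following 10 min compound preincubation.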

[9] = biological target: Cytochrome P450 2C9 (Homo sapiens) (UniProt P11712); experiment: Cytochrome P450 Family 2 Subfamily C Member 9 (CYP2C9) small molecule antagonists: luciferase reporter qHTS assay (AID 1671198); note: nearly all actives have a fitted effect of over 50% in size; note: potency is the fitted concentration of half-maximal effect; for activity change, negative = inhibition: series mostly up to about 120 µM
Cytochrome P450 2C9 (Homo sapiens), sequence (P11712 whole entry, looked up): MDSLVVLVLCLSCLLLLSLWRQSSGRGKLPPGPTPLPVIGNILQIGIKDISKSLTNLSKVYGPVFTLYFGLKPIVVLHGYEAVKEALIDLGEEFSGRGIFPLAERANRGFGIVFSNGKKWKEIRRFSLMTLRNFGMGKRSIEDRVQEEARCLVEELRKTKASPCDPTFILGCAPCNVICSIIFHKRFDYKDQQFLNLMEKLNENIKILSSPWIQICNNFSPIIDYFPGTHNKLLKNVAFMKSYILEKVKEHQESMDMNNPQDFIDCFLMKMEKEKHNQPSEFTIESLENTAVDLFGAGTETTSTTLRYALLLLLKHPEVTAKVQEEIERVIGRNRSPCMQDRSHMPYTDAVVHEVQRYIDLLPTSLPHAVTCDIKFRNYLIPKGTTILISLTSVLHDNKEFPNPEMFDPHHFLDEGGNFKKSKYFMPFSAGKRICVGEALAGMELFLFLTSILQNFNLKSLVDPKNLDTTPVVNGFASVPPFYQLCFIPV
Outline: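 CYP2C9 activity was measured with a P450-Glo proluciferin substrate. Enzyme–substrate mix was held with compound for 10 min at room temperature, then NADPH regeneration solution was added for 1 h at 37C. Luciferin product was read as luminescence.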
% is set by controls: 0 for no effect and ±100 for the full control effect.

CC(=O)Nc1ccccc1
inactive: Potency [1] | Potency [2] | Potency [3] | Potency [4] | Potency [6] | outcome [7] | Potency [8]
71.3 µM (active) and inactive: Potency [5]

CC1CCC2CC1C2(C)C (configuration not stated)
21.6 µM (active) and inactive: Potency [4]
inactive: Potency [1] | Potency [2] | Potency [5] | Potency [9] | Potency [6] | outcome [7]
inactive and 39.9 µM (active): Potency [8]

CCCCC(CC)COC(=O)C(C#N)=C(c1ccccc1)c1ccccc1 (configuration not stated)
inactive: Potency [1] | outcome [7]
active: Potency [2] 13.7 µM and 10.6 µM | Potency [3] 10 µM | Potency [4] 5.03 µM and 5.49 µM | Potency [5] 7.1 µM | Potency [9] 2.83 µM and 3.09 µM | Potency [6] 31.7 µM

O=C(OCCOCCOC(=O)c1ccccc1)c1ccccc1
inactive: Potency [1] | Potency [2] | Potency [4] | outcome [7] | Potency [8]
active: Potency [5] 35.5 µM and 39.9 µM | Potency [9] 8.91 µM and 14.2 µM | Potency [6] 5.01 µM and 8.94 µM

c1ccc(OCCOc2ccccc2)cc1
active: Potency [2] 61.1 µM and 24.3 µM | Potency [5] 5.02 µM and 5.03 µM | Potency [9] 28.2 µM and 22.4 µM | Potency [6] 15.9 µM and 20 µM
inactive: Potency [1] | Potency [4] | outcome [7] | Potency [8]

C#CCN(C)Cc1ccccc1
inactive: Potency [1] | Potency [2] | Potency [3] | Potency [5] | outcome [7] | Potency [8]

O=c1[nH]nnc2ccccc12
inactive: Potency [1] | Potency [2] | Potency [4] | Potency [5] | Potency [9] | Potency [6] | outcome [7] | Potency [8]

CCCCCCCCCCCCCCCO
active: Potency [5] 35.9 µM and 39.9 µM | Potency [9] 40.3 µM | Potency [6] 71.6 µM
inactive: Potency [1] | Potency [2] | Potency [4] | outcome [7] | Potency [8]

CCCCCC(N)=O
inactive: Potency [1] | Potency [2] | Potency [3] | Potency [4] | Potency [5] | Potency [6] | outcome [7] | Potency [8]

CN(C)CCCN
inactive: Potency [1] | Potency [2] | Potency [4] | Potency [5] | Potency [9] | Potency [6] | outcome [7] | Potency [8]

CCCCCCCC(=O)OC
inactive: Potency [1] | Potency [2] | Potency [4] | Potency [5] | Potency [9] | Potency [6] | outcome [7] | Potency [8]

Cc1ccc(S(N)(=O)=O)cc1
19.9 µM (active) and inactive: Potency [5]
28.1 µM (active) and inactive: Potency [8]
inactive: Potency [1] | Potency [2] | Potency [4] | Potency [9] | Potency [6] | outcome [7]

C=C(C)C(=O)OCCOCCOCCOC(=O)C(=C)C
inactive: Potency [1] | Potency [2] | outcome [7] | Potency [8]
20 µM (active) and inactive: Potency [4]
active: Potency [5] 22.5 µM and 31.7 µM | Potency [9] 40 µM | Potency [6] 40 µM and 28.3 µM

O=C(O)c1cc(O)c(O)c(O)c1
active: Potency [1] 43.7 µM
inactive: Potency [2] | Potency [3] | Potency [4] | Potency [6] | outcome [7] | Potency [8]

OCCOCCN1CCN(C2=Nc3ccccc3Sc3ccccc32)CC1
inactive: Potency [1]

O=c1[nH]c(=O)n([C@H]2C[C@H](O)[C@@H](CO)O2)cc1Br
12.4 µM (active) and inactive: Potency [2]
40.6 µM (active) and inactive: Potency [6]
inactive: Potency [1] | Potency [3] | Potency [4] | Potency [5] | outcome [7] | Potency [8]

O=C(O)[C@H](O)[C@@H](O)[C@H](O)[C@H](O)CO
inactive: Potency [1] | Potency [2] | Potency [3] | Potency [4] | activity change, negative = inhibition [9] 3.47% [at 4.07 µM] | outcome [7] | Potency [8]
active: Potency [5] 89.2 µM

C=C(C)C(=O)Nc1ccc(Cl)c(Cl)c1
inactive: Potency [1] | Potency [4] | outcome [7] | Potency [8]
active: Potency [2] 61.8 µM and 54.3 µM | Potency [5] 22.7 µM and 31.6 µM | Potency [9] 36 µM and 63 µM | Potency [6] 2.86 µM and 5 µM

COc1ccc2cc([C@H](C)C(=O)O)ccc2c1
inactive: Potency [1]

CC(=O)Nc1cccc(O)c1
inactive: Potency [1] | Potency [2] | Potency [3] | Potency [4] | Potency [5] | Potency [9] | Potency [6] | outcome [7] | Potency [8]

Cc1cnc(C(=O)NCCc2ccc(S(=O)(=O)NC(=O)NC3CCCCC3)cc2)cn1
inactive: Potency [1] | Potency [2]

Fc1ccc(Br)cc1
40.3 µM (active) and inactive: Potency [6]
inactive: Potency [1] | Potency [2] | Potency [4] | Potency [9] | outcome [7] | Potency [8]
71.7 µM (active) and inactive: Potency [5]

OC[C@H]1O[C@@](CO)(O[C@H]2O[C@H](CO)[C@@H](O)[C@H](O)[C@H]2O)[C@@H](O)[C@@H]1O
inactive and 27.3 µM (active): Potency [2]
inactive: Potency [1] | Potency [3] | Potency [4] | Potency [5] | Potency [6] | outcome [7] | Potency [8]
